High-throughput results from PubChem.
D1 antag = blocks dopamine activation of the human D1 receptor; P21728; HEK293 TREx D1 cells, calcium flux, dopamine EC80; active compounds read low; activity change, negative = inhibition, % at 10 µM; hit rate 3.2% among 360,000; in the data active = activity change below about -30%; note: % is set by controls: 0 for no effect and ±100 for the full control effect
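Tetracycline-induced HEK293 Trex D1 cells, force-coupled to calcium, dye-loaded; compounds added and read 180 s, then EC80 dopamine added and calcium flux tracked kinetically another 180 s.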
TRHR enhancer = allosteric enhancers of human TRH receptor. enhancement, % at 2 µM. hit rate 0.66% among 360,000. P34981. TRHR cells, fluo-8 calcium fluorescence, EC20 TRH enhancement. AID 493056; in the data active = enhancement above about 30%; note: 0% is about no effect
Target sequence (P34981 whole entry, looked up): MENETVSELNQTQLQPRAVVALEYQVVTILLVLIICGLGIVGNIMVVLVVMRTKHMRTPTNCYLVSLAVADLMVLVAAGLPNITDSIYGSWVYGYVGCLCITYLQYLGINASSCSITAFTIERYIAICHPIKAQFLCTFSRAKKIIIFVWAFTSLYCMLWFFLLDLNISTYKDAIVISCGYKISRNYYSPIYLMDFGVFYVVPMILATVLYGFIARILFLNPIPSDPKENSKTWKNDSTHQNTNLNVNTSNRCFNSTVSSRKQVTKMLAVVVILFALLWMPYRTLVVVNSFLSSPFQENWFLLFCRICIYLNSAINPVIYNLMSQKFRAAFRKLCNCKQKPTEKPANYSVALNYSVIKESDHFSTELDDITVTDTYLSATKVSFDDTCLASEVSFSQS
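TRHR-expressing cells loaded with fluo-8 calcium dye were read kinetically (ex 480/em 530) during compound addition, then stimulated with an EC20 of TRH (10 nM final). Enhancement of the Gq-mediated intracellular calcium response was scored.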
D1 agonist = agonists of human D1 dopamine receptor; P21728; HEK293 T-REx D1 cells, calcium flux, agonist mode; activation, % at 2 µM; hit rate 1% among 360,000; note: 0% is about no effect
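Tetracycline-induced HEK293 TREx D1 cells, force-coupled to calcium signalling, were dye-loaded with a no-wash calcium kit. Compound was pin-added after a 10 s baseline. Fluorescence was read kinetically at 1 cycle/s for 180 s, with calcium rises flagged as agonism.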
D1 potentiator = human D1 dopamine receptor positive modulation; hit rate 0.036% among 360,000; potentiation, % at 10 µM; AID 504651; HEK293 TREx D1 cells, calcium flux, dopamine EC20 potentiation; in the data active = potentiation above about 30%; note: 0% is about no effect
TRHR agonist = activates the human TRH receptor; TRHR cells, calcium flux fluo-8, FDSS agonist mode; hit rate 0.18% among 360,000; AID 493084; activation, % at 2 µM; note: 0% is about no effect
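TRHR-expressing cells loaded with fluo-8 calcium dye; 23 nL library compound pin-transferred, kinetic FDSS fluorescence (Ex 480/Em 530) recorded about 180 s for agonist-induced calcium release, before a 10 nM TRH EC20 addition for potentiator mode.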
Starred values were filed as active, the others as inactive; . = no result given. Rows were chosen to be rich in hits. Some 4.6% of all compounds tested hit in one or more screens of this group. Cut-off read from the data, not from the text of the source, unless noted: active = activation above about 30%; inactive = the rest.

SMILES	D1 antag	TRHR enhancer	D1 agonist	D1 potentiator	TRHR agonist
COCCN1C(=O)NC(=O)/C(=C\c2ccc(Br)cc2)C1=O	-54.8*	-0.3	4.3	-5.9	0.5
CNC(=O)OCc1n(C)cc[n+]1C	-9.8	11.9	6.8	-0.4	0.7
O=P(CCl)(Nc1ccccc1)C(Cl)(Cl)Cl (stereo not given)	-40.9*	-4.4	-0.2	1.4	-0.1
Cc1ccc(-n2cc(CNC(C)Cc3cnccn3)c(-c3cccc(C)c3)n2)cc1 (stereo not given)	34.9	6.6	37.1*	-3.0	-0.1
O=C1NC(=O)C(CCc2ccncc2)(CCc2ccncc2)C(=O)N1Cc1ccc(F)cc1	-1.8	-1.2	0.3	0.6	0.2
Cc1onc(-c2c(Cl)cccc2Cl)c1C(=O)Nc1ccc2c(C(F)(F)F)cc(=O)oc2c1	-30.3*	8.7	3.9	0.2	-0.3
COc1ccc(-[n+]2c(-c3ccccc3)cc(-c3ccc(C)cc3)cc2-c2ccccc2)cc1	-17.9	0.0	4.6	-4.4	1.0
CCOc1ccc2nc(NC(=O)c3cccn(Cc4ccc(Cl)cc4)c3=O)sc2c1	-13.3	0.5	0.8	-4.0	0.5
CC(Cc1ccccc1Sc1ccc(O)cc1)N(C)C (stereo not given)	-48.5*	2.4	14.7	-22.1	0.1
O=C(c1ccc(N2CC3CC(C2)c2cccc(=O)n2C3)c([N+](=O)[O-])c1)N1CCCCC1 (stereo not given)	-53.1*	-1.4	1.0	0.1	-0.7
COc1ccc2c(c1O)-c1c(OC)c(OC)cc3c1[C@H](C2)N(C)CC3	-62.7*	2.3	-0.3	-6.3	0.2
COCCn1c(O)c(/C=N/NC(=O)CSC(=S)N2CCCC2)c(=O)[nH]c1=S	2.4	16.8	1.1	-0.2	-0.3
Cc1ccc(Cn2cccc(C(=O)Nc3cc(C)on3)c2=O)cc1	.	-3.0	6.7	-3.0	0.1
CNc1ccc2oc(C[C@H]3O[C@@]4(CC[C@H]3C)O[C@H]([C@H](C)C(=O)c3ccc[nH]3)[C@H](C)C[C@H]4C)nc2c1C(=O)O	-44.9*	-17.1	418.5*	-5.6	123.3*
Cc1nc2ccccc2c(=O)n1-c1ccc(C(=O)O)cc1	-17.0	30.6*	4.1	-0.5	0.5
Cc1cc(C)nc(N2Cc3ccccc3C2=N)n1	21.5	0.2	3.8	0.0	0.4
Cc1cccc(C)c1OC(=O)Cc1ccccc1	11.8	-6.1	-0.3	33.0*	2.2
O=C1NC(=O)C(Sc2ccccc2[N+](=O)[O-])C(=O)N1	5.1	3.0	3.6	-4.2	0.6
CC(Cc1ccccc1)NCC(=O)Nc1cc(N(C)C)nc2ccccc12 (stereo not given)	-50.1*	-7.8	-0.6	8.7	-0.1
COCCOC(=O)C1=C(N)OC(C)=C(C(=O)OC)C12C(=O)Nc1ccccc12 (stereo not given)	-24.0	-4.2	1.4	2.0	0.6
Cc1c(CC(=O)N2C[C@H]3C[C@@H](C2)c2cccc(=O)n2C3)c(=O)oc2cc(O)c(Cl)cc12	-46.6*	12.3	1.7	-0.2	-0.1
C/C(=N\N=C(N)N)c1ccccc1	-38.0*	-3.5	0.8	-17.3	0.5
COc1ccc(Cl)cc1N=Cc1c(O)n(C)c(=O)n(C)c1=O	3.0	15.1	1.3	-8.3	0.5
CN1CCN(Cc2ccccc2Sc2ccccc2)CC1	1.9	9.6	52.7*	-6.0	-0.5
CC(Cc1ccccc1Sc1ccccc1)N(C)C (stereo not given)	-68.0*	4.0	26.0	-6.0	1.3
SMILES	D1 antag	TRHR enhancer	D1 agonist	D1 potentiator	TRHR agonist
COc1ccccc1CC1/C(=N/O)C2CCN1CC2 (stereo not given)	-69.2*	-0.7	14.6	-15.1	0.3
O=C(C(=O)N1CCOCC1)c1cn(Cc2ccccc2F)c2ccccc12	7.3	-5.5	1.3	-2.5	0.2
O=P(Nc1ccccc1)(Oc1ccccc1)Oc1ccccc1	1.8	16.9	2.1	4.9	-0.3
O=C(O)CC1OCC=C2CN3CCC45C6=CC(=O)C(=O)C([N+](=O)[O-])=C6NC4C1C2CC35 (stereo not given)	14.4	1.6	2.7	2.5	-0.1
COc1ccc(/C=C/C2=CCN(C)CC2)cc1	-9.9	2.3	5.2	-7.2	1.8
Cc1ccc(CNCCc2ccccc2F)cc1	-8.5	6.8	7.7	-3.9	0.5
CC/C(CC(c1ccccc1)c1c(O)c2ccccc2oc1=O)=N\NC(N)=S (stereo not given)	-32.2*	9.1	3.7	-12.2	0.1
O=C(Cc1ccccc1)N1CCN(Cc2cccnc2)CC1	-4.5	-4.6	-0.5	-0.2	1.0
O=[N+]([O-])c1cc(-n2cnnn2)c(O)c([N+](=O)[O-])c1	3.0	-1.6	1.2	-5.2	0.4
Cc1ccc(C(=O)N[C@@H](C)CN2C3=NC[C@H](Cc4ccccc4)N3C[C@H]2Cc2ccc(O)cc2)cc1Br	-65.2*	-0.3	0.1	-12.3	-0.6
CN1CCN(c2nc(N)cc(=O)[nH]2)CC1	-57.8*	5.7	2.0	0.9	1.6
COc1ccccc1OP(=O)(Nc1ccc(Br)cc1)Oc1ccccc1OC	-46.6*	5.9	5.7	-4.5	0.5
Cc1ccc(Cn2nc(C)c(C=O)c2Cl)cc1	-36.2*	-5.8	1.7	-4.6	-0.8
CC1CCC(C(C)C)C(OC(=O)Cn2c(COc3ccccc3)[n+](C)c3ccccc32)C1 (stereo not given)	22.3	7.6	41.0*	-6.3	-0.1
COc1ccc(NP(=O)(Oc2ccc(Cl)cc2)Oc2ccc(Cl)cc2)cc1OC	7.6	-2.2	1.9	-5.5	-0.6
O=C1NC(=O)C(CCc2ccncc2)(Cc2cccc(Cl)c2Cl)C(=O)N1c1ccc(Br)cc1 (stereo not given)	-75.7*	2.5	1.6	-9.2	0.0
COc1cc(/C=C2\C(=O)NC(=O)N(c3ccccc3)C2=O)c([N+](=O)[O-])cc1OC	-56.3*	-10.1	1.1	-3.6	0.5
COc1cccc(CCNCc2ccc(SC)cc2)c1	-4.0	6.4	15.9	-4.8	-0.4
O=c1[nH]c(O)c(/C=C2/C=CC(c3cc(Cl)ccc3Cl)=N2)c(=O)[nH]1	-7.0	-16.5	72.5*	5.6	26.5
Fc1ccc2c(c1)nnn2C1CCN(Cc2ccccc2)CC1	-33.2*	0.0	0.9	-19.6	-1.0
Cc1ccc(C(=O)N[C@@H](C)CN2C3=NC[C@@H](Cc4ccccc4)N3C[C@H]2Cc2ccc(O)cc2)cc1Br	-44.1*	10.8	-0.8	-5.8	-0.4
Cc1nc2ccccc2c(=O)n1-c1cccc(C(F)(F)F)c1	2.1	0.6	2.3	-4.7	-0.9
Cc1c(CCN)ccc2c1[nH]c1ccccc12	-37.9*	4.1	24.9	-7.1	5.2
Clc1ccc(OCC#CCN2CCCCCC2)cc1	.	-1.4	0.5	-0.6	-0.4
COc1ccc(CCn2c(O)c(C=Nc3ccc(F)cc3)c(=O)[nH]c2=O)cc1OC	0.0	37.7*	6.8	-5.0	0.1
